# Measurements taken from PMC4336329 (PLoS ONE, 2015).
# Out of some 310,000 compounds screened, about 14,000 (4.5%) showed an effect of 50% or more. Effects have a minus sign here. The sample as a whole holds a higher share of strong results than the screen did.
# Target: human ether-à-go-go-related gene (hERG) potassium channel (human, UniProt Q12809)
# Experiment: primary screen, population patch clamp on CHO cells stably expressing hERG; higher = less effect of the substance
# 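Also: peak tail current of the secondary pulse compared with the same well before compound.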
# human ether-à-go-go-related gene (hERG) potassium channel, sequence (Q12809 whole entry, looked up): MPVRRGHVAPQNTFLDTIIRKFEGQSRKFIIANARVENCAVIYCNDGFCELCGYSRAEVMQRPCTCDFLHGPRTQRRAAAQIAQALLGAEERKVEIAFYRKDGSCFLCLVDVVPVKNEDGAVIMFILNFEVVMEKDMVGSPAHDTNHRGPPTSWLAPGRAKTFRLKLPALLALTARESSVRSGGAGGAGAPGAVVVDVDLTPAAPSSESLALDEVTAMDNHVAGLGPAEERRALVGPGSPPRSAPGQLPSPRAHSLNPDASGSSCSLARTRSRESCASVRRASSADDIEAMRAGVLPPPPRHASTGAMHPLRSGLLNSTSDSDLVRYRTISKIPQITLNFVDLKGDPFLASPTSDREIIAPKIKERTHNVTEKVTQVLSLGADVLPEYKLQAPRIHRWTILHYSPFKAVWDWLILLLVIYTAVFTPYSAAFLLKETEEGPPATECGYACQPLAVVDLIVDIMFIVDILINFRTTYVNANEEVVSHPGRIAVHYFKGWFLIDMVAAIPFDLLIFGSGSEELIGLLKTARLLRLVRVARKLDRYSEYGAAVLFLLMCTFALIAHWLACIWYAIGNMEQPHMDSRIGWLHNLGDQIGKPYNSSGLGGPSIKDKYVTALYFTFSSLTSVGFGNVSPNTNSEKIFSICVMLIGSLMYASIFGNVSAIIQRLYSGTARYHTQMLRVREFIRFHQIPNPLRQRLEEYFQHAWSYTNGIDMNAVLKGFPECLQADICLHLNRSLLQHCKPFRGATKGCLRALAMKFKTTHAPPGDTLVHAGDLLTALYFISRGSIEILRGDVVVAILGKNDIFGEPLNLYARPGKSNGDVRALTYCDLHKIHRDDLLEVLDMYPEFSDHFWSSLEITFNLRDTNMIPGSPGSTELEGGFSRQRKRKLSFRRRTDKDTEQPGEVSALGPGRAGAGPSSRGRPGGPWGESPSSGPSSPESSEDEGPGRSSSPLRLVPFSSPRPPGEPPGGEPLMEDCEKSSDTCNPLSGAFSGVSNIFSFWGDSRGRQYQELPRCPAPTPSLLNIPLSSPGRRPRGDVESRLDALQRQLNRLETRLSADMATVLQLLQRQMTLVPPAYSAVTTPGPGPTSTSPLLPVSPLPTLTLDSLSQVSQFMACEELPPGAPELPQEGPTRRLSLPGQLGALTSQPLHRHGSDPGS
row,Compound,"hERG current change (%, negative = inhibition) at 10uM [%]"
1,CCN(CC(=O)NCc1ccc(F)cc1)Cc1nc2ccccc2c(=O)[nH]1,-56.5
2,O=C(c1ccc2snnc2c1)N1CCSCC1,4.21
3,O=C(C1CC(=O)N(c2ccccc2)C1)N1CCN(c2ccc(F)cc2)CC1 (stereo not shown),-56.7
4,Cc1[nH]c2ccccc2c1C(=O)COC(=O)c1ccc[n+]([O-])c1,0.499
5,CC1(C)CC(CC(=O)Nc2ccc([N+](=O)[O-])cc2)C(=O)O1 (stereo not shown),-22.5
6,COc1cc2nc(-c3cccs3)oc(=O)c2cc1OC,4.77
7,CCOc1ccc(/C=C(\C)C(=O)c2c(C)cc(C)[nH]c2=O)cc1,5.24
8,COCCNC(=O)CSc1nc2ccccc2c(=O)n1CC1CCCO1 (stereo not shown),-11.9
9,CS(=O)(=O)c1ccccc1C(=O)NC1CCCc2ccccc21 (stereo not shown),66.1
10,CCC1=NN(C(=O)Cc2ccccc2)C(O)(c2ccncc2)C1 (stereo not shown),28.9
11,COc1ccc(N2CCN(CCCNC(=O)Nc3ccccc3)CC2)cc1,-64.5
12,Cc1ccccc1OCCN1CCC(Cc2ccccc2)CC1.O=C(O)C(=O)O,-58.5
13,O=C(NCc1ccccc1)C1CCN(S(=O)(=O)c2cc([N+](=O)[O-])ccc2Cl)CC1,-7.61
14,COc1ccc2ccccc2c1-c1sc(Nc2ccccc2)n[n+]1-c1ccc(F)cc1.[Cl-],-57.4
15,Cc1ccc(S(=O)(=O)N2CCN(C(=O)CCn3nc(C)c(C)c3C)CC2)cc1,11.1
16,O=C(NCCN1CCOCC1)c1ccc2c(c1)N(Cc1ccccc1F)C(=O)c1ccccc1S2,-27
17,Cc1cccc(OCC(O)CN2CCN(CCN3C(=O)c4cccc5cccc(c45)C3=O)CC2)c1C (stereo not shown),-35.7
18,CC(C)C[C@@H](COc1ccccc1)N1CCN(Cc2ccccc2)CCC1=O,-35.4
19,COC(=O)Cn1c(=NC(=O)c2nc3ccccc3s2)sc2cc(S(N)(=O)=O)ccc21,6.74
20,CN(C)c1ccc(NS(=O)(=O)c2ccc(-c3csnn3)cc2)cc1,13.1
21,CCOC(=O)c1[nH]c(C)c(/C(O)=C2\C(=O)C(=O)N(CCCN(C)C)C2c2cccnc2)c1C (stereo not shown),4.27
22,O=C(CCSc1ccc(Cl)cc1)N1CCCCCC1,-4.88

row,Compound,"hERG current change (%, negative = inhibition) at 10uM [%]"
1,O=C(NC1CC1)C1CCN(C2CCN(C(=O)/C=C/c3cccc(F)c3F)CC2)CC1,-22.1
2,COc1ccc(CSc2cccc3cccnc23)cc1[N+](=O)[O-],1.59
3,Cc1cccc(-n2ncc3c2CCCC3NC(=O)CCc2ccncc2)c1C (stereo not shown),4.95
4,CCOc1cc(NS(C)(=O)=O)c(OCC)cc1NC(=O)c1cccs1,-15.8
5,COc1ccccc1NC(=O)CN1CCN(CC(=O)Nc2cc(NC(C)=O)ccc2OC)CC1,-50.3
6,Cc1ccc(NC(=O)N2CCCc3ccccc32)cc1,-6.25
7,C/C(=N/NC(=O)c1cc(C(C)C)[nH]n1)c1cccs1,7.16
8,O=C(Cn1ncc2c3ccccc3n(Cc3ccc(F)cc3)c2c1=O)N1CCN(c2ncccn2)CC1,-16.2
9,CC(O)c1nc2cc([N+](=O)[O-])ccc2n1Cc1ccccc1 (stereo not shown),1.79
10,CN1CCC(C(=O)N2CCCC(C(=O)c3ccc4c5c(cccc35)CC4)C2)CC1 (stereo not shown),-61.1
11,Cc1cc(C)cc(NC(=O)c2ccc(CSc3nnnn3C)cc2)c1,-24
12,COc1ccc(NC(=S)N(CCCN2CCOCC2)Cc2ccccn2)cc1,-14.4
13,CCn1cnc2c(oc3ccccc32)c1=O,18.3
14,O=C(NCc1ccccc1)C12CN(Cc3ccccc3)CC1C(c1cccc([N+](=O)[O-])c1)=NO2 (stereo not shown),-14.6
15,Cc1cc2oc(C(=O)NC3CCS(=O)(=O)C3)c(C)c2cc1C (stereo not shown),2.69
16,COC(=O)c1cc(NC(=O)c2cccs2)ccc1N1CCOCC1,-1.74
17,C=CCNC(=O)C1CC2Cn3c(nc4cc(C)c(C)cc43)C2N1C (stereo not shown),-7.6
18,O=C(O)C(=O)O.O=C(c1ccccc1)N1CCN(C2CCCCCC2)CC1,-28.8
19,CCC(=O)Nc1ccc(Cl)c(NC(=O)c2ccc([N+](=O)[O-])cc2)c1,-5.07
20,O=C(NC1CCN(S(=O)(=O)c2ccc(Cl)cc2)CC1)c1cccnc1,0.584
21,Cl.c1cncc(CNCCc2c[nH]c3ccccc23)c1,4.01
